Assay outcomes (PubChem BioAssay)
The list is not random: actives were taken first. Their share in the collection is about 3.3%.
FGF22 binding: binders of human FGF22 protein, primary screen, FGF22 synaptogenesis inhibitor project, biophysical, thermal shift, single point; Fibroblast growth factor 22 (Homo sapiens), Q9HCT0; recombinant FGF22 thermal shift, SYPRO orange fluorescence; percent of sucrose octasulfate shift, DMSO zero; activity (Tm shift, normalised), % at 9.99 µM; 340,000 tested, 1.5% active; AID 651658, 2012;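 active means mean Tm shift, scaled 0 neutral to 100 positive control, at about 1.3% or above, every replicate too, limit read from the data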
CASP6 VEID inh: human caspase-6 inhibitors, primary screen, biochemical, VEID-R110 fluorescence, single point, set 2. P55212. purified caspase-6, Z-VEID-R110 cleavage fluorescence. inhibition, % at 12.5 µM. 350,000 tested, 0.53% active;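 active means mean inhibition across replicates at least about 35%, with every replicate also reaching that limit, limit read from the data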;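 further: 0% = median of neutral control wells and 100% = no fluorescence left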
Target sequence (P55212 24-179 limits assumed): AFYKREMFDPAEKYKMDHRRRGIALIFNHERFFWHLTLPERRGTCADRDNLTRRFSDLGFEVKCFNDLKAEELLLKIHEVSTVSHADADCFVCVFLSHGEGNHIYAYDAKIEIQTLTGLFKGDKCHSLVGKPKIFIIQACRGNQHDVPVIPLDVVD
Target sequence (P55212 194-293 limits assumed): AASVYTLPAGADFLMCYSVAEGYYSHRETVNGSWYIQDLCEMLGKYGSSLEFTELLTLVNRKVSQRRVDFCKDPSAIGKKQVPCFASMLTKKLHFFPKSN
SIRT5 inh: SIRT5 desuccinylase inhibitors, primary screen, biochemical, fluorescence imaging, single point, set 5 | NAD-dependent protein deacylase sirtuin-5, mitochondrial (Homo sapiens), Q9NXA8 | Purified SirT5, succinyl-peptide AMC, trypsin-coupled fluorescence | inhibition, % at 15 µM | 330,000 tested, 1.1% active | AID 652115, 2013; in the data active means inhibition above about 15%
Target sequence (Q9NXA8 whole entry, looked up): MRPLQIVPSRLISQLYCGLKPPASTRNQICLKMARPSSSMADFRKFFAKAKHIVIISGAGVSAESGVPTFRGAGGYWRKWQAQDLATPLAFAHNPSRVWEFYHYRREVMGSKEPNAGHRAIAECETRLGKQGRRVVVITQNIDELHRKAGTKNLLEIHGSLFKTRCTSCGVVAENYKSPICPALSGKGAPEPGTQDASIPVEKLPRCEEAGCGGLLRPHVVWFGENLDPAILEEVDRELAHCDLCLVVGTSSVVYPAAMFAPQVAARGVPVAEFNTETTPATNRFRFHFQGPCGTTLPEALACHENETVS
INS-1E GSIS act: GLuc luminescence reporter in INS-1E cells, primary screen for activators of glucose-dependent secretion of insulin | INS-1E GLuc reporter insulin secretion, 2-3 h | activation, % at 16.6 µM | 370,000 tested, 0.61% active | AID 743287, 2014;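 active means lowest replicate activation of at least 40%, so every replicate reaches that level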;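 further: 0% = median of neutral control wells and 100% = median of IBMX positive control wells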
ERAP1 HTS inh: human ERAP1 aminopeptidase inhibitors, primary screen, biochemical, single point, plate reader. recombinant ERAP1, Leu-AMC fluorescence, 60 min. inhibition, % at 10.7 µM. 340,000 tested, 0.15% active;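 active means mean replicate inhibition of at least 30%, or all replicates individually reaching that 30% level; inactive means mean below 30% and not every replicate reaching it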;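 further: 0% = neutral control wells and 100% = L-leucinethiol positive control wells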
* = called active by the depositor; x = no result shown; ! = a repeat was not active.

SMILES	FGF22 binding	CASP6 VEID inh	SIRT5 inh	INS-1E GSIS act	ERAP1 HTS inh
O=C1O[C@@H](c2ccccc2)[C@@H](c2ccccc2)N2[C@@H](c3ccc(OCCO)cc3)[C@]3(C(=O)Nc4ccccc43)[C@@H](C(=O)Nc3nc4ccccc4s3)[C@H]12	0.0	1.5	-3.5	x	3.2
CCC(=O)N1CC[C@@H]2[C@H](CO)Nc3ccc(C#Cc4cccc(OC)c4)cc3[C@@H]21	x	x	x	1.2	x
Cc1ccc(S(=O)(=O)Nc2ccc3c(c2)C(=O)N([C@H](C)CO)C[C@H](C)[C@@H](CN(C)C(=O)Nc2ccccc2)OCCCC[C@@H](C)O3)cc1	-0.4	0.3	2.4	-15.0	2.4
CN(C)C(=O)c1cccc(-c2ccccc2[C@H]2[C@@H](C#N)N(C(=O)C3CC3)[C@@H]2CO)c1	-0.2	1.6	29.4*	3.3	0.3
O=C(CNc1n[nH]c(=O)[nH]c1=O)N/N=C/c1ccccc1	0.0	1.9	-0.3	0.0	3.7
CC(=O)N1[C@H](CO)[C@H](c2ccccc2)[C@@H]1CN(C)S(=O)(=O)c1ccccc1	0.2	-5.7	-3.0	5.0	3.0
O=C(NCC1CC1)[C@H]1[C@H](CO)[C@H]2Cn3c(ccc(-c4cccc(F)c4)c3=O)[C@H]2N1CC1CCCC1	-0.1	-3.1	-0.5	-18.7	0.3
O=C(N[C@@H]1CC[C@@H](CCNS(=O)(=O)c2ccc(F)cc2)O[C@@H]1CO)c1cnccn1	-0.7	-0.6	3.2	9.3	1.4
CN1CCN(C(=O)c2cccc(-c3cnc4cnc(-c5ccccc5Oc5ccccc5)cn34)c2)CC1	0.2	-6.2	-16.7	42.1*	0.8
Cc1ccc(/C=C/C(=O)O)cc1S(=O)(=O)NCc1ccco1	43.2*	9.2	-2.9	20.0	-4.5
Cc1cc(C)n(-c2ccc(C(=O)Nc3cccnc3Cl)cc2)n1	43.1*	3.5	1.2	-4.7	-0.8
C[C@@H]1CCCCO[C@H](CN(C)C(=O)Nc2ccc3c(c2)OCO3)[C@H](C)CN([C@H](C)CO)C(=O)c2cc(NC(=O)NC3CCCCC3)ccc2O1	-0.6	x	x	6.8	x
CO[C@@H]1CN(C)C(=O)c2ccc(NS(C)(=O)=O)cc2OC[C@@H](C)N(Cc2nccs2)C[C@H]1C	-0.1	-0.4	20.0*	4.6	-4.2
O=C(N[C@H]1C=C[C@@H](CC(=O)N2CCOCC2)O[C@@H]1CO)c1ccccn1	-0.4	3.4	-1.2	8.1	-0.4
CN(C)CCCN(C(=O)c1ccco1)c1nc2c(F)cccc2s1	0.1	2.0	-2.6	40.7*	-3.0
COc1ccc(-c2nnc(SCCC(=O)O)n2C)cc1OC	x	x	x	15.0	x
NS(=O)(=O)c1ccc(N/N=C/c2ccccc2C(=O)O)c([N+](=O)[O-])c1	43.2*	1.0	2.4	0.2	6.7
C[C@@H]1CN([C@@H](C)CO)C(=O)c2cc(-c3cccnc3)cnc2O[C@H]1CN(C)C(=O)Nc1ccc2c(c1)OCO2	0.0	-3.0	32.3*	7.9	-1.0
CCCN(C[C@H]1[C@H](c2ccccc2)[C@@H](CO)N1C(C)=O)C(=O)NC(C)C	-0.2	2.0	33.4*!	18.2	-4.2
O=C(CCc1ccccc1)Nc1ccccc1C(F)(F)F	44.2*	-0.3	-0.6	9.5	2.6
CO[C@@H]1CN(C)C(=O)c2cc(NC(=O)C3CCCC3)ccc2OC[C@@H](C)N(CCC(F)(F)F)C[C@@H]1C	-0.2	16.9	-0.2	-25.7	2.9
Cc1noc(C)c1NC(=O)N(C)C[C@@H]1Oc2ncc(C#CC3CCCCC3)cc2C(=O)N([C@@H](C)CO)C[C@@H]1C	0.0	-3.0	-1.3	2.8	1.1
O=C(CCC(=O)OCc1ccc(Br)cc1)Nc1ccccc1	-0.1	2.3	35.4*	-8.7	2.0
O=[N+]([O-])c1ccc(CS(=O)c2ccccc2)cc1 (centres undefined)	0.1	-1.3	-4.2	x	1.4
CCC(=O)N(C)C[C@H]1Oc2ncc(C#CC3(O)CCCC3)cc2C(=O)N([C@@H](C)CO)C[C@H]1C	0.1	-3.3	-2.7*	0.9	1.1
SMILES	FGF22 binding	CASP6 VEID inh	SIRT5 inh	INS-1E GSIS act	ERAP1 HTS inh
COC(=O)[C@@]12C[C@@H](CC(=O)NCc3cccc(C(F)(F)F)c3)C(=O)N(Cc3cccc4ccccc34)C1=CCC(C)(C)C2	23.4*	-1.9	0.5	-2.9	10.6
Cc1nn(-c2ccc(C(=O)OC(C)C)cc2)c(C)c1[N+](=O)[O-]	0.2	-4.8	-1.3	-3.4	3.3
CC(C)(C)NC(=O)c1nn(Cc2ccccc2)c(=O)c2ccccc12	43.4*	-2.5	0.6	26.6	2.5
CCOC(=O)C1CCN(CC(=O)N(CC(C)C)c2c(N)n(CC(C)C)c(=O)[nH]c2=O)CC1	44.0*	-3.6	-5.7	-0.9	-3.5
Cc1cc(NC(=O)CCCN2C(=O)/C(=C\c3cccs3)SC2=S)no1	x	x	x	54.1*	x
Cn1cnc(S(=O)(=O)N2CC[C@@H]3[C@H](CO)Nc4ccc(-c5ccccc5)cc4[C@@H]32)c1	-0.4	1.0	-0.9	2.0	0.7
Cc1cc(NC(=O)c2c(F)cccc2F)n(-c2nc3ccccc3[nH]2)n1	x	x	x	-25.1	x
CCOC(=O)Cn1c(=O)n(Cc2ccccc2)c(=O)c2cccnc21	-0.2	-6.7	-5.6	178.8*	9.0
CCOC(=O)c1c(C)[nH]c(C)c1C(=O)COC(=O)c1cc(OC)cc(OC)c1	58.8*	1.4	-5.5	-25.2	-7.5
CCN1CCS/C1=C\C=C\C1=[N+](CC)CCS1	0.5	-12.4	18.4*	-57.2	9.6
C[C@H](CO)N1C[C@H](C)[C@@H](CN(C)Cc2ccncc2)Oc2ncc(-c3ccc(C#N)cc3)cc2C1=O	-0.3	1.3	0.6	24.3	6.5
CC(C)OCC(O)CN1CCC(Cc2ccccc2)CC1 (centres undefined)	-0.1	-1.9	0.8	44.0*	-2.4
Nc1ccc(C(=O)NN2C(=O)[C@H](Cl)C2c2ccc(Cl)cc2)cc1 (some centres undefined)	1.6*	0.2	-4.0	-7.5	-0.8
O=C(Cn1nnc2c(cnn2-c2ccc(F)cc2)c1=O)Nc1ccccc1C(F)(F)F	43.1*	1.1	-5.7	9.0	3.6
COc1cc(-c2nc(CN3CCN(c4ncccn4)CC3)c(C)o2)ccc1F	43.3*	-0.8	2.9	-3.0	0.1
CCOC(=O)N1CCN(C(=O)CSc2nnc(Cc3ccccc3)o2)CC1	43.4*	-2.8	-2.4	0.4	-0.4
CC(NC(=O)C1CCCN1S(=O)(=O)c1ccccc1)c1ccccc1 (centres undefined)	-0.2	-1.2	-2.7	35.1	-1.0
O=C(CCCN1C(=O)/C(=C\c2cccs2)SC1=S)Nc1cccnc1	0.0	-1.1	x	x	5.7
